Bioassay records: PubChem, National Center for Advancing Translational Sciences (NCATS)
Most compounds without a hit are left out; they make up all but 16% or so of the library.
miR-21 act: qHTS Assay for Modulators of miRNAs and/orActivators of miR-21; HeLa miR-21 FLuc reporter, luciferase, 48 h; Potency, µM (doses to about 38.3 µM), usual class: activators; 340,000 tested, under 10 active;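 note: miR-21 action dims this reporter so a rising signal means less miR-21 action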
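Using DMEM plus 10% FBS, HeLa miR-21-FLuc cells are incubated with test compounds (final up to about 40uM) for 48 hours; firefly luciferase signal is then imaged following reagent-mediated lysis.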
uPA surface inh: qHTS for Inhibitors of Cell Surface uPA Generation; cell surface uPA generation assay, qHTS; Potency, µM (titrated, usually from 38.3 µM), usual class: inhibitors; 330,000 compounds, 0.31% hits; active = well fitted inhibition curve with a large enough effect; inconclusive = small, poorly fitted or top-dose-only effect; inactive = no such curve, though single readings can be large or run the other way; tested in mouse RAW 264.7 cells; note: nearly all actives have a fitted effect of over 55% in size
TDP1 cell noCPT: qHTS for Inhibitors of human tyrosyl-DNA phosphodiesterase 1 (TDP1): qHTS in cells in absence of CPT; DT40 Tdp1-/- hTDP1 cells, no CPT, ATP luminescence, 48 h; Potency, µM (highest dose often 46.2 µM), actives largely listed as inhibitors; 420,000 compounds, 15% hits; AID 686978, 2013; note: nearly all actives have a fitted effect of over 55% in size
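Luminescent ATP content (CellTiter-Glo) served as the growth readout. Knockout chicken DT40 cells expressing human TDP1 were exposed to compounds without camptothecin for a minimum 48 hr at 37 °C.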
DT40 TDP1 CPT: qHTS for Inhibitors of human tyrosyl-DNA phosphodiesterase 1 (TDP1): qHTS in cells in presence of CPT | 420,000 compounds, 12% hits | AID 686979, 2013 | chicken DT40 Tdp1-/-;hTDP1 cells + 20 nM CPT, ATP luminescence, 48 h | Potency, µM (highest dose often 46.2 µM), hits mostly inhibitors; note: nearly all actives have a fitted effect of over 55% in size
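Cell growth measured by CellTiter-Glo luminescence after a minimum 48 h, 37 C compound exposure with 20 nM CPT in Tdp1-knockout DT40 cells stably expressing hTDP1, seeded 400/well; qHTS titration format.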
TDP1 block: qHTS Assay for Inhibitors of Tyrosyl-DNA Phosphodiesterase (TDP1); 350,000 compounds, 0.28% hits; Potency, µM (top dose mostly 130 µM), most hits filed as inhibitors; recombinant TDP1, AlphaScreen DNA substrate cleavage; Tyrosyl-DNA phosphodiesterase 1 (Homo sapiens), Q9NUW8; note: nearly all actives have a fitted effect of over 40% in size
Target sequence (Q9NUW8 whole entry, looked up): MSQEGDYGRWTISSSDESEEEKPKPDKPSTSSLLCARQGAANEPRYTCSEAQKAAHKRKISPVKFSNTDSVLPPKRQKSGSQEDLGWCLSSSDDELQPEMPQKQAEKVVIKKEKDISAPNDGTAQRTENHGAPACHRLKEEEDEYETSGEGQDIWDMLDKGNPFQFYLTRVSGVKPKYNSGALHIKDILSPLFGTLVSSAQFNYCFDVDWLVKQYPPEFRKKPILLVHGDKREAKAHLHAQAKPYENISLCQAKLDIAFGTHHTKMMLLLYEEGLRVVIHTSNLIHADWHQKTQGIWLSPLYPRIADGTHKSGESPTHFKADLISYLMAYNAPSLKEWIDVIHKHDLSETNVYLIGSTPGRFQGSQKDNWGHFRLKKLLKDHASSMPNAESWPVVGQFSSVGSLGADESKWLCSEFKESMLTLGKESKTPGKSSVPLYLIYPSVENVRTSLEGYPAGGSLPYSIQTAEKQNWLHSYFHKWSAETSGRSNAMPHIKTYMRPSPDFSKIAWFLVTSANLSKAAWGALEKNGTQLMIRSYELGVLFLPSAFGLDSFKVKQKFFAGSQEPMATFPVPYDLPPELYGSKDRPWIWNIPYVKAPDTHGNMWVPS
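Steps: enzyme plus compound, 15 min RT; add biotin/phosphotyrosine-FITC oligonucleotide (15 nM final), react 5 min; add donor/acceptor beads (10 ug/ml final), 10 min; read AlphaScreen. Tdp1 at 1 nM final.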
Numbers stand for hits; 0 = inactive; ? = inconclusive; - = not tested or not shown; [ ] = remark or other dose. Unless noted, calls come from the whole dose curve; as a rule, active = well fitted curve in the direction sought with a large enough effect; inconclusive = small, poorly fitted or top-dose-only effect, or another doubt; inactive = no such curve, though single readings can be large; an effect the other way counts as inactive or inconclusive.

SMILES	miR-21 act	uPA surface inh	TDP1 cell noCPT	DT40 TDP1 CPT	TDP1 block
CC(C)CCCN1C(N(C)C)=NC[C@@H]1Cc1ccccc1	-	?	21µM	21µM	0
CCC(c1nnnn1-c1ccc(OC)cc1)N1CCN(C/C=C/c2ccccc2)CC1 (configuration not stated)	-	-	?	21µM	-
CCCNC(=O)Nc1cc(OCC)c(N2CCOCC2)cc1OCC	0	0	18µM	?	0
C[C@@H]1OC(Oc2ccccc2-c2cc(=O)c3c(O)cc(O)c([C@@H]4O[C@H](CO)[C@@H](O)[C@H](O)[C@H]4O)c3o2)[C@H](O)[C@H](O)[C@H]1O (some centres not stated)	-	-	-	-	0
CCc1ccc(CNC(=O)c2nn(C)c3c2CS(=O)(=O)c2ccccc2-3)cc1	0	0	?	?	0
Cc1ccc(C(=O)OCC(=O)Nc2sccc2C(N)=O)cc1NC(=O)c1ccco1	0	0	6.5µM	?	0
COC(=O)C1(Cc2cc(-c3ccc([N+](=O)[O-])cc3)no2)CCN(C(=O)OC(C)(C)C)CC1	-	0	20.6µM	?	0
O=C(CSc1ncnc2ccccc12)c1ccc2c(c1)OCCO2	0	0	18µM	18µM	0
C=C(NS(=O)(=O)c1ccc(C)cc1)C(=O)OC	-	0	0	0	-
CN(C)CCNC(=O)c1cccc(-c2cccc3nccn23)c1	-	-	0	0	-
CCOc1cc(/C=N/NC(=O)COc2ccc(Cl)cc2)ccc1OS(=O)(=O)c1ccccc1	0	0	23µM	?	0
C/C=C1\COC(C(=O)NCCN2CCCC2)(C(F)(F)F)C=C1C=C1CCCCC1 (configuration not stated)	-	0	20.6µM	18.4µM	0
O=C(NCC(c1ccco1)N1CCN(c2ccc(F)cc2)CC1)C(=O)NC1CCCCC1 (configuration not stated)	-	0	?	?	0
CCOc1ccc(CCNC(=O)c2ccc(CS(=O)Cc3ccc(Cl)cc3)o2)cc1OCC (configuration not stated)	0	0	15µM	?	0
Cc1cc(C)c2c(-n3cccc3)c(NC(=O)OC(C)C)sc2n1	0	0	20.6µM	18.4µM	0
COc1cc(C)c(NC(=O)COc2ccc3c(c2)CCC3)cc1OC	-	0	?	23.1µM	0
O=C(Nc1ccc(Oc2ccccc2)cc1)c1ccc2sc([C@H]3C[C@H](O)[C@@H](CO)O3)nc2c1	-	-	21µM	?	-
Cc1cc(=O)[nH]c(SCC(=O)C23CC4CC(CC(C4)C2)C3)c1C#N	0	-	18µM	8.2µM	0
O=CNc1cc(-c2cccc(O)c2)cn2c(-c3ccc(F)cc3)cnc12	-	-	20.6µM	18.4µM	-
CCc1ccc(NC(=O)c2cc(S(=O)(=O)NC3CCCC3)ccc2F)cc1	0	-	16µM	13µM	0
COc1ccc(C(=O)NNc2ncnc3c2cnn3-c2ccc(C)c(Cl)c2)cc1	0	-	0	0	0
CCOc1ccc(Sc2cc(C(=O)NC(C)c3ccccc3)c3ccccc3n2)cc1 (configuration not stated)	0	-	?	?	0
CC(NC(=O)c1sc2ccccc2c1Cl)C1CCCO1 (configuration not stated)	0	?	?	20.6µM	0
CN(C)CCN1CCN(C2CN(Cc3cn(Cc4ccc(Cl)cc4)nn3)S(=O)(=O)C2)CC1 (configuration not stated)	-	-	0	0	-
Fc1cccc(Cl)c1Cn1nnc2c(NCc3ccncc3)ncnc21	0	0	?	23.1µM	0
SMILES	miR-21 act	uPA surface inh	TDP1 cell noCPT	DT40 TDP1 CPT	TDP1 block
CC1(C)CC(=O)C(C=NCCO)=C(O)C1	0	0	?	18µM	0
Cc1csc2nc(O)c(C(=O)NCCCc3ccccc3)c(=O)n12	-	0	15µM	15µM	0
O=C(CSc1nnc(-c2ccccc2Cl)o1)Nc1ccccn1	0	10µM	?	?	0
CC(C)(C)OC(=O)NCC1CCN(S(=O)(=O)Cc2ccccc2)CC1	0	0	0	0	-
O=C(COc1coc(CN2CCc3ccccc3C2)cc1=O)Nc1ccc(F)cc1F	-	0	?	0	0
COc1cccc(C(=O)NC2CCCC2)c1	0	0	0	0	0
O=C(COc1ccccc1)N=C1SC2CS(=O)(=O)CC2N1Cc1ccccc1 (configuration not stated)	0	0	0	0	0
COc1ccc(C(=O)N2N=C(c3cccs3)CC2c2ccccc2O)cc1 (configuration not stated)	0	0	13µM	0	0
COC1=C(C)C(O)=C(C(=O)/C=C/c2ccccc2)C(=O)C1(C)C	0	?	?	?	0
COc1ccc(C(=O)NNC(=S)NC(=O)/C=C/c2cccs2)cc1	0	0	?	?	0
COc1ccc(C)c2sc(N(Cc3cccnc3)C(=O)C3CCCCC3)nc12	0	-	15µM	18µM	0
CCCC(=O)NC(c1ccc(C)cc1)c1ccc2cccnc2c1O (configuration not stated)	0	0	1.2µM	2.3µM	0
COc1ccc(NS(=O)(=O)c2cccc(NC(=O)C34CCC(CC3)C4)c2)cc1	0	0	21µM	?	0
CC1(c2nnc(-c3ccccc3)o2)CC(c2ccccc2)=NO1 (configuration not stated)	-	0	?	?	-
CCN(C(=O)COC(=O)c1ccc(SC)cc1OC)C1CCS(=O)(=O)C1 (configuration not stated)	-	0	0	0	0
Cc1nc(SCC(=O)CC(=O)OC(C)C)c(C#N)c(C)c1C	0	0	?	20.6µM	0
CCC(CC)NC(=O)C1CC(=O)N(CCc2ccc(F)cc2)C1 (configuration not stated)	0	0	0	0	-
Oc1c(Cl)cc(Cl)c2c1NCCC2	0	0	10µM	6.5µM	0
C/C(=N\NC(=O)C(C)Sc1ccccc1)c1ccc([N+](=O)[O-])cc1 (configuration not stated)	0	0	4.11µM	?	-
COc1ccc(NC(=O)/C(C#N)=C/c2ccc(-c3ccc(Cl)c(C(=O)O)c3)o2)cc1	0	?	?	18µM	-
C[C@@H](O)[C@H]1C(=O)N2C(C(=O)O)=C(S[C@@H]3CN[C@H](CNS(N)(=O)=O)C3)[C@H](C)[C@H]12	-	-	0	?	-
CCc1ccccc1Nc1nn2c(=O)c3ccc(C(=O)NCc4ccc(C)cc4)cc3nc2s1	0	-	8.2µM	?	0
CCOC(=O)C1OC2(CCCC2)OC1C(=O)OCC (configuration not stated)	-	0	0	0	-
